# Bioassay records (PubChem BioAssay)
# Shiga inhibitor = Shiga toxin inhibition. Vero cells, Shiga toxin protein synthesis inhibition reporter. inhibition, % at 38.7 µM. 290,000 compounds, 9.2% hits. AID 2315; in the data active = inhibition mostly above about 28%, no sharp cut-off; inactive = mostly below about 43%; also: 0% is about no effect
# Cycloheximide cs = affects cycloheximide protein synthesis inhibition readout, counter-screen | max response, % | cell reporter, cycloheximide protein synthesis inhibition counterscreen | 300,000 compounds, 12% hits; in the data active = max response mostly above about 13%, no sharp cut-off; inactive = mostly below about 14%; also: read at 38.3 µM for the half of the compounds with a filed dose; 0% is about no effect
# Pf growth 96h = P. falciparum growth inhibition at 96 hour, primary screen for plastid delayed-death inhibitors; P. falciparum luciferase reporter growth, 96 h; Potency, µM (top dose mostly 28.7 µM), inactives show at the top dose activity change, negative = inhibition, actives largely listed as inhibitors; 320,000 compounds, 6.9% hits; also: potency is read from the fitted curve at half-maximal effect; % is scaled to controls: 0 for no effect and ±100 for the full control effect
#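 Two-generation exposure (96 h) targets delayed-death phenotype. Reporter parasites carrying integrated firefly luciferase, in red cells at 2% hematocrit and 0.05% parasitemia final, kept at 37 C, 5% CO2; luminescence loss indicates inhibition.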
# HCMV inh = inhibitors of human cytomegalovirus | HFF cells, HCMV-luciferase reporter, 72 h; stronger effect = lower value | activity change, negative = inhibition, % at 57.5 µM | 410,000 compounds, 4.5% hits | AID 1259415; in the data active = activity change below about -60%; inconclusive = no clear call, values can overlap the other calls; inactive = above about -39%; also: % is scaled to controls: 0 for no effect and ±100 for the full control effect
#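 Cell-based, HFFs, 1000 cells/well, 16 h 37C; cpds in DMSO + HCMV-luc, MOI 1 PFU/cell; 72 h 37C; OneGlo luminescence after 5 min RT; norm. to buffer vs Salinomycin 10uM.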
# Pf growth 48h = P. falciparum growth inhibition at 48 hours (one generation); P. falciparum luciferase growth in erythrocytes, 48 h; Potency, µM (highest dose often 28.7 µM), without a hit: top-dose activity change, negative = inhibition, actives largely listed as inhibitors; 310,000 compounds, 5.9% hits; AID 504832; also: potency is read from the fitted curve at half-maximal effect; % is scaled to controls: 0 for no effect and ±100 for the full control effect
#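 Cell-based growth assay: transgenic P. falciparum expressing firefly luciferase, cultured in red cells within RPMI 1640 containing 0.5% w/v Albumax, 24 mM bicarbonate and gentamycin. A drop in luciferase activity indicates inhibition.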
# Numbers without * were called inactive; i = inactive; u = inconclusive; x = not tested or not shown; + = active, no number; [ ] = dose if it differs, or a comment. The list is not random: actives were taken first. Their share in the collection is about 20%. Unless noted, calls follow the shape of the dose curve; as a rule, active = well fitted inhibition curve with a large enough effect; inconclusive = small, poorly fitted or top-dose-only effect, or another doubt; inactive = no such curve, though single readings can be large or run the other way.
SMILES,Shiga inhibitor,Cycloheximide cs,Pf growth 96h,HCMV inh,Pf growth 48h
Cc1cccc(NC(=O)CSc2nnc(CSc3nc(C)cc(C)n3)n2Cc2ccco2)c1,-6.1,-7.2,14.7µM*,-7.2,u
c1ccc(-n2cnnc2SCc2cn3ccccc3n2)cc1,25.4,-1.0,u,-21.7,36.8%
CCOCCOC(=O)c1[nH]c2c(c1C)C(=O)CC(c1cccs1)C2 (configuration not stated),-2.0,4.6,52.6%,-81.3*,u
Cc1ccccc1C(=O)c1cccn1CC(=O)NCCC1=CCCCC1,40.2,24.8*,6.5%,u,14.0%
COc1ccc(C(=O)c2ccsc2N)cc1,51.1*,28.2*,126.6%,23.9,86.7%
O=C(Nc1ccccc1OC(F)F)c1ccccc1,-9.5,9.7,x,-15.0,16.3%
CCN1CCN(c2ccc(Cl)cc2NC(=O)c2ccco2)CC1,x,x,u,0.8,u
O=C(NCc1ccco1)c1csc2c1CCCC2,19.3,11.8,25.3%,-64.8*,18.8%
COC(=O)c1c(-c2ccc(C)cc2)csc1NC(=S)NC(=O)c1ccc(F)cc1,7.1,-2.7,8.28µM*,0.9,u
CC(C)Cn1cc(C(=O)N2CCN(c3ccccn3)CC2)c2c3ccccc3n(C)c2c1=O,2.4,-1.0,9.28µM*,10.4,7.38µM*
COc1ccc(-c2ncncc2-c2ccccc2)c(O)c1,3.8,-1.2,u,u,u
COCCn1nnnc1CN1C2CCCC1CC(NC(C)=O)C2 (configuration not stated),-2.6,-5.1,13.1µM*,6.8,29.4%
CN(C)c1ccc(C(CNS(=O)(=O)c2ccc3ccccc3c2)N2CCOCC2)cc1 (configuration not stated),x,x,2.9%,-15.4,u
COc1ccc(C(=O)CC(=O)c2ccc(OC)cc2)cc1,33.3,25.7*,0.0%,5.4,-3.8%
Cc1ccc(C(=O)Nc2ncc(Cc3ccccc3)s2)o1,80.4*,42.3*,-0.6%,-8.3,375.9%
COC(=O)c1ccc(NS(=O)(=O)c2cccc3cccnc23)cc1,-10.3,-3.5,x,-26.2,1.7%
CN(c1ccc(C(=O)N/N=C/c2cccc([N+](=O)[O-])c2)cc1)S(=O)(=O)c1ccccc1,-3.5,-3.2,u,-9.7,6.57µM*
COc1ccccc1NC(=O)c1ccc2snnc2c1,41.6*,16.5,-13.5%,20.0,7.1%
COc1cccc2oc3cc(C#Cc4ccccn4)ccc3c(=O)c12,35.3*,27.2*,u,10.0,-6.2%
O=C(/C=C/c1ccccc1)NC(NC(=S)Nc1ccc(Cl)cc1)C(Cl)(Cl)Cl (configuration not stated),-3.6,6.2,1.4%,u,6.57µM*
O=C1C2C(c3ccccc3)CC=CC2C(c2cccc([N+](=O)[O-])c2)N1Cc1ccccc1 (configuration not stated),2.9,-1.0,x,x,x
COc1ccc(CCNC(=O)CCCCn2c(=O)c3ccccc3n(CC(=O)Nc3c(C)cccc3C)c2=O)cc1OC,x,x,x,-109.3*,x
COc1ccc(CCNC(=O)CSc2cn(CCNC(=O)c3ccc(OC)c(OC)c3)c3ccccc23)cc1OC,x,x,x,-17.5,x
CCc1ccc(NC(=O)c2ccc(F)c(S(=O)(=O)N(CC)c3ccccc3)c2)cc1,1.6,14.5*,u,-10.4,9.28µM*
COc1cc(C(=O)OCCN2CCOCC2)ccc1O,22.0,5.4,78.4%,9.4,-3.3%
SMILES,Shiga inhibitor,Cycloheximide cs,Pf growth 96h,HCMV inh,Pf growth 48h
CS(=O)(=O)Cc1cc(N2CCCC2)nc(-c2ccccc2)n1,-6.1,1.2,-24.1%,-4.1,18.0%
CC1(Cc2ccccc2C#N)C(=O)Nc2ccc(-c3ccccc3)cc21 (configuration not stated),x,x,x,12.7,x
NC(=O)c1cc([N+](=O)[O-])ccc1NCCc1ccccc1,1.3,+,13.1µM*,-12.1,-0.8%
CC1CC(C)CN(c2ccc(C(=O)NCc3ccc4c(c3)OCO4)cc2[N+](=O)[O-])C1 (configuration not stated),2.0,0.9,-25.1%,-62.4*,-23.7%
O=C(O)c1ccc(N=NNc2cccc([N+](=O)[O-])c2)cc1,108.4*,41.8*,u,60.7,i
CCOC(=O)Cc1csc(/N=C/c2c(O)n(-c3ccc(C)c(C)c3)c(=O)c3ccccc23)n1,-2.2,-4.0,49.1%,u,16.2%
O=C(CN(Cc1ccco1)C(=O)c1cc(=O)[nH]c2ccccc12)Nc1ccccc1Br,15.6,-1.4,9.28µM*,-3.7,u
CC1=C(C(=O)OC2CCCCCCC2)C(c2cc3c(cc2Br)OCO3)CC(=O)N1 (configuration not stated),-7.4,3.3,x,u,10.4µM*
COc1cccc(NC(=O)N2CCN(c3cccc(C)c3C)CC2)c1,66.2*,38.1*,x,9.2,-22.6%
CC(C)CC[n+]1ccn(-c2nc3ccccc3nc2[N-]S(=O)(=O)c2ccc(Cl)cc2)c1,7.4,-0.6,u,-14.5,-22.5%
COc1c(C)c2c(c(O)c1CC=C(C)CCC(=O)OCCN1CCOCC1)C(=O)OC2,-0.8,-3.4,-19.8%,x,9.53µM*
CCOc1ccc(N2C(=O)c3ccccc3NC2(C)CC)cc1 (configuration not stated),x,x,419.9%,74.4,374.4%
S=C(NCc1ccccc1)N/N=C/c1cccs1,11.9,10.0,u,u,7.38µM*
COc1ccccc1CNC(=O)c1cc(-c2ccccc2)n[nH]1,x,x,x,-4.7,x
O=C(Cc1cccs1)N/N=C\c1ccc([N+](=O)[O-])s1,33.2,29.2,73.6%,-9.6,u
CC(C)OCCCNC(=O)COc1ccc2oc3c(c2c1)CCCC3,25.9,7.3,4.15µM*,10.3,-18.8%
COc1cc(OC)cc(C(=O)NCC(=O)Nc2ccc(-c3ccccc3)cc2)c1,62.7*,20.0*,33.0%,-35.9,49.6%
CCN(CC)C(=O)Cn1cc(SCC(=O)NC)c2ccccc21,-2.2,-4.5,11.7µM*,u,13.7%
Cc1cccc(-n2ncc3c(=O)[nH]c(SCC(=O)N4CC(=O)Nc5ccccc54)nc32)c1,x,x,8.8%,-36.7,u
Cc1ccc(C(=O)Nc2ccc(C(=O)N/N=C/c3c[nH]c4ccccc34)cc2)cc1,-6.5,11.8,-25.2%,205.5,-29.1%
Cc1cccc2sc(NC(=O)CSCc3ccccc3)nc12,62.4,18.1*,8.1%,47.7,x
COCCOC(=O)c1c(C)oc2ccc(O)c(CN3CCC(C)CC3)c12 (tested in a mixture with another compound),x,x,x,-4.0,x
Cc1nc2ccc(NC(=O)N(C)c3ccccc3)cc2s1,55.0*,39.7*,106.0%,36.0,98.3%
O=C(COc1cccc(Oc2ccccc2)c1)Nc1ncccn1,29.3*,13.8*,14.8%,-0.6,12.8%
O=C(NCCCN1CCCC1=O)c1ccc2c(c1)NC(=O)c1ccccc1S2,-8.6,-7.4,-13.4%,-2.6,x
